The panel holds about 79,000 compounds, 15% with a hit somewhere; the sample as a whole holds those more often. Unmarked numbers belong to inactive results. The source made the active and inactive calls. Rule as the data show it: active = growth inhibition above about 70%; inactive = the rest.
Legend:
[1] = NCI Yeast Anticancer Drug Screen. Data for the rad50 strain (AID 155);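 also: 0% = growth of vehicle-only cultures of the same strain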; details: S. cerevisiae rad50 strain growth inhibition; at 50.0 µM; hits give high values
Procedure, shortened: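 Genetically altered yeast (DNA repair pathway); compound treatment; growth inhibition vs vehicle ctrl.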

[2] = NCI Yeast Anticancer Drug Screen. Data for the mec2-1 strain (AID 157); details: S. cerevisiae mec2-1 strain, at 50.0 µM, hits give high values
Procedure, shortened: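 Each compound was tested on mec2-1 yeast, a strain altered in DNA damage repair or cell cycle control. Growth inhibition is reported relative to vehicle.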

[3] = NCI Yeast Anticancer Drug Screen. Data for the sgs1 mgt1 strain (AID 161);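 also: 0% = growth of cultures given vehicle only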; details: S. cerevisiae sgs1 mgt1 strain, at 50.0 µM, hits give high values
Procedure, shortened: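 Inhibition of yeast growth, normalised to vehicle-treated controls, is reported for a strain bearing genetic alterations in DNA damage repair.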

[4] = NCI Yeast Anticancer Drug Screen. Data for the cln2 rad14 strain (AID 165);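 also: 0% = growth equal to vehicle treated cultures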; details: S. cerevisiae cln2 rad14 strain, at 50.0 µM, hits give high values
Procedure, shortened: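 Test compounds were added to cln2 rad14 yeast cultures; inhibition of growth was then determined by comparison with vehicle treatment.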

[5] = NCI Yeast Anticancer Drug Screen. Data for the bub3 strain (AID 167); details: S. cerevisiae bub3 mutant strain, at 50.0 µM, hits give high values
Procedure, shortened: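 Yeast carrying a defined mutation is treated with each compound, and growth is compared with that of vehicle-exposed cells to give inhibition.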

[6] = NCI Yeast Anticancer Drug Screen. Data for the mlh1 rad18 strain (AID 175); details: S. cerevisiae mlh1 rad18 strain growth inhibition; at 50.0 µM; hits give high values
Procedure, shortened: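 Inhibition values reflect reduced growth of mutant yeast versus vehicle-treated controls following compound exposure; the mutations affect DNA damage repair.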

Row | Compound | growth inhibition [1] | growth inhibition [2] | growth inhibition [3] | growth inhibition [4] | growth inhibition [5] | growth inhibition [6]
1 | Cc1ccc2c(c1)Cc1cc(C)ccc1-2 | 25.1% | 12.4% | 14.4% | 7.65% | 31.2% | 19.4%
2 | O=C1C2C(C(=O)N1c1ccccc1)C1(Br)c3ccccc3C2(Br)C2C(=O)N(c3ccccc3)C(=O)C21 (configuration not stated) | -9.6% | 6.3% | -3.35% | -13.4% | -4.55% | -2.55%
3 | CCN(CC)CCC(=O)N1C/C(=C/c2ccccc2)C(=O)/C(=C\c2ccccc2)C1 | 47.4% | 37.9% | 12.8% | 30.6% | 13.2% | 2.7%
4 | CC1(C)N=C(N)N=C(N)N1c1cccc(CO)c1 | 0.5% | 9.5% | 1.15% | -2.45% | 15.2% | 28.2%
5 | Clc1cccc2nsnc12 | 12.9% | -12.1% | -3.15% | -49% | 5.15% | 6.1%
6 | CC(=O)Nc1ccn(C2OC(COC(C)=O)C(OC(C)=O)C(OC(C)=O)C2OC(C)=O)c(=O)n1 (configuration not stated) | 0.3% | -14.3% | 2.45% | -12.1% | -4.3% | 5.55%
7 | CCCCCCNC1=C(OC)C(=O)C(NCCCCCC)=C(OC)C1=O | -7.4% | 7.9% | 2.1% | -54.9% | 8.5% | -13.6%
8 | O=C(NCc1ccccc1)C1C2CCC(C2)C1C(=O)NCc1ccccc1 (configuration not stated) | -0.85% | 50.8% | -1.95% | -2.35% | 22.9% | -6.35%
9 | O/N=C1\c2ccccc2-c2cccc(I)c21 | 23.4% | -5.25% | 7.8% | 1.5% | 1.1% | 5.5%
10 | O=C(/C=C\c1ccc(Cl)cc1)OCCCCOC(=O)/C=C/c1ccc(Cl)cc1 | 27.1% | 3.15% | -4.45% | 9.5% | 2.9% | 5.25%
11 | O=C(O)C(CO)(c1ccccc1)c1ccccc1 | -3.2% | -3.9% | -8.25% | -1.65% | -1.55% | -0.15%
12 | COc1ccc(-c2cc(C(=O)Nc3cccc(C(F)(F)F)c3)[nH]c(=S)n2)cc1 | -26.2% | -7.95% | -42% | 19.3% | -14.1% | -20.9%
13 | Cc1cc(Br)ccc1N | -3.15% | 1.95% | -9.5% | -36.5% | 19.1% | 9.25%
14 | CCOC(=O)C(NC(=O)c1ccccc1)C1NC(C(=O)O)C(C)(C)S1 (configuration not stated) | -23.1% | 5.6% | -5.1% | -21.8% | 0.8% | 3.55%
15 | O=[N+]([O-])c1cn(CCNc2c3ccccc3nc3ccccc23)cn1 | 17.4% | -5.35% | 20.4% | 10.6% | -3.85% | 16.8%
16 | O=[N+]([O-])c1ccc2[nH]ccc2c1 | 8.75% | -4.25% | -2.7% | 10.7% | 3.6% | 7.5%
17 | NC(N)=NC(N)=Nc1cccc(S(=O)(=O)c2cccc(N=C(N)N=C(N)N)c2)c1 | 8.1% | -0.55% | -0.1% | 12.8% | -3.95% | 13.2%
18 | Cc1nc2ccc(Cl)cc2c(Cl)c1CCCl | 12.1% | 6.5% | -19.9% | -8.15% | 31.5% | 13.8%
19 | O=[N+]([O-])c1ccc(Cl)cc1N/N=C/c1ccnc2ccccc12 | -53.4% | -56.1% | -28.6% | -15.1% | -17.4% | -54.9%
20 | CC1(C)C/C(=C\c2ccc([N+](=O)[O-])cc2)C(=O)c2ccccc21 | 80.3% (active) | 71.7% (active) | 77.5% (active) | 40.3% | 76.5% (active) | 89% (active)
21 | CC(=O)NC(CSCN(C)c1nc(N(C)C)nc(N(C)C)n1)C(=O)O (configuration not stated) | 7.5% | -3.45% | 2.95% | 5.6% | 8.2% | 13.8%

Row | Compound | growth inhibition [1] | growth inhibition [2] | growth inhibition [3] | growth inhibition [4] | growth inhibition [5] | growth inhibition [6]
22 | O=C(Nc1ccc(Cl)cc1)c1ccc(C(=O)Nc2ccc(Cl)cc2)cc1 | -12.9% | -26.4% | -20.1% | 5.35% | -6.4% | -24.9%
23 | COc1ccc(CCn2cnc3ccccc32)cc1 | -44.1% | -34.6% | -34.5% | -4.05% | -11.4% | -18.9%
24 | CC(C)C1C(=O)CCCC1=O | -10.5% | 9.6% | -5.5% | -12.9% | -17.5% | -3.35%
25 | O=C(N/N=C\c1ccc2c(c1)OCO2)c1ccc2c(c1)OCO2 | 0.7% | 0.05% | 1.85% | -15.2% | 5.05% | 0.55%
26 | CCNC1C2(CCCCC2)NC(=O)C12CCCCC2 (configuration not stated) | -43.4% | -10.9% | -1.1% | 12.1% | -7.05% | 2.65%
27 | COC(=O)C(=O)c1c(C(=O)OC)nc2nnc(N)n2c1C1CC1 | -5.6% | 11.8% | 7.75% | -17.9% | -5.35% | 4.25%
28 | CC(=O)N/N=C1/NN(C(C)=O)C2(S1)C(=O)Nc1ccc(C)cc12 (configuration not stated) | -4.15% | 38.8% | 40.1% | 28.8% | 24.8% | 7.7%
29 | CC(=O)c1cccc(NC(=O)N(C)C2CCCCC2)c1 | 5.65% | 13.7% | -3.65% | -15.6% | -7.45% | -22.1%
30 | O=C(Cn1cc[n+](CC(=O)c2ccccc2)c1)c1ccccc1 | -5.45% | 4.7% | -4% | -36.6% | 6.05% | 63.4%
31 | CCOC(=O)c1ccc(NC(=O)CNC2CCCCC2)cc1 | -0.05% | -8.7% | -3.2% | -40.8% | 4.55% | -26.1%
32 | CC1C(O)CCC2C1(C)CCC1C2(C)CCC2(C)C3CC(C)(C)CCC3(C)CCC12C (configuration not stated) | -4.9% | -3.3% | 12.4% | -10.1% | 5.75% | -6.75%
33 | Oc1ccc(N=Cc2ccc(C=Nc3ccc(O)cc3)cc2)cc1 | -22.9% | -12.6% | -19% | -7.7% | -13.4% | -16.4%
34 | CC(=O)OC(COC(c1ccccc1)(c1ccccc1)c1ccccc1)C(OC(C)=O)C(COC(c1ccccc1)(c1ccccc1)c1ccccc1)OC(C)=O (configuration not stated) | -25.9% | -8.4% | -22.5% | -18.8% | -6.6% | -15.1%
35 | CCOC1OC(C(O)CO)C(O)C(O)C1O (configuration not stated) | 4.6% | -8.7% | -1.9% | -56.4% | -7.9% | -0.6%
36 | O=C(Oc1ccc2ccccc2c1CN1CCOCC1)c1ccc([N+](=O)[O-])cc1 | 45.8% | 29.9% | 33.8% | 30.1% | 35.5% | 52%
37 | C=CCn1ccc(=O)nc1SCc1ccccc1 | 5.45% | -4.8% | 0.4% | -33.5% | 3.35% | 0.05%
38 | O=c1c2cc(S(=O)(=O)Nc3ccccc3Cl)ccc2ncn1NS(=O)(=O)c1ccc(Br)cc1 | 35.2% | 1.8% | 31.9% | -0.4% | 19.5% | 23.9%
39 | CNc1ccc(C(=O)O)cc1C | 1.25% | 12.6% | 9.8% | -15.8% | -56.4% | 0.4%
40 | CC(=O)Oc1ccc2c(c1)CCC1C2CCC2(C)CC(OC(C)=O)CC12 (configuration not stated) | 12.4% | -10.3% | -19.2% | 2.95% | 0.8% | -21.8%
41 | OCC1COc2ccc(Cl)cc2O1 (configuration not stated) (tested in a mixture with another compound) | -10.3% | -7.3% | 2.65% | 16.8% | 6.85% | 4.8%
42 | CCN(CC)C(=O)c1cc([N+](=O)[O-])c(=O)n2c1[nH]c1ccccc12 | -17.9% | 6.8% | -59.6% | 23.1% | -18.5% | -5.85%
